# This is part of a sample that, as a whole, favours compounds with a hit. Of some 79,000 tested, about 15% had one in any assay. A number with no mark means an inactive call. Calls of active or inactive are those of the source. No stated cut-off is given here; in the data, active means growth inhibition above about 70%; inactive means the rest.
# Assays:
# [1] = NCI Yeast Anticancer Drug Screen. Data for the rad52 strain (AID 147);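 further: 0% = growth of vehicle-treated control cultures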; details: S. cerevisiae rad52 mutant growth inhibition, stronger effect = higher value
# Method in brief: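 Read-out: growth inhibition versus vehicle-treated controls. Cells were a DNA repair-deficient yeast strain treated with compounds.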
# [2] = NCI Yeast Anticancer Drug Screen. Data for the wt1 strain (AID 149);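 further: 0% = growth of vehicle-treated wt1 cultures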; details: S. cerevisiae wt1 strain (SPY 50644) growth inhibition, stronger effect = higher value
# Method in brief: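 Yeast wt1 strain exposed to compounds; growth inhibition measured relative to vehicle-treated controls.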
# [3] = NCI Yeast Anticancer Drug Screen. Data for the rad50EPP+ strain (AID 151);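 further: 0% = growth of vehicle-treated control cultures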; details: S. cerevisiae rad50 mutant strain, stronger effect = higher value
# Method in brief: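 Growth inhibition read against vehicle controls in rad50EPP+ yeast, a strain altered in DNA damage repair, after compound exposure.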
# [4] = NCI Yeast Anticancer Drug Screen. Data for the rad50 strain (AID 155);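 further: 0% = growth of vehicle-only cultures of the same strain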; details: S. cerevisiae rad50 strain growth inhibition, stronger effect = higher value
# Method in brief: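 Yeast carrying a defined DNA repair defect were exposed to test compounds, and growth was compared with vehicle-treated controls to give percent inhibition.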
# [5] = NCI Yeast Anticancer Drug Screen. Data for the mec2-1 strain (AID 157); details: S. cerevisiae mec2-1 strain, stronger effect = higher value
# Method in brief: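 Yeast mec2-1 mutant treated with compound. Readout: growth inhibition vs vehicle controls.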
# [6] = NCI Yeast Anticancer Drug Screen. Data for the rad14 strain (AID 159);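 further: 0% = growth of vehicle-treated control cultures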; details: S. cerevisiae rad14 strain growth inhibition, stronger effect = higher value
# Method in brief: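 Yeast cells carrying a defined DNA-repair defect were exposed to compounds, and growth inhibition was calculated relative to vehicle-treated control cultures.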
# [7] = NCI Yeast Anticancer Drug Screen. Data for the sgs1 mgt1 strain (AID 161);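 further: 0% = growth of cultures given vehicle only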; details: S. cerevisiae sgs1 mgt1 strain, stronger effect = higher value
# Method in brief: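 Test agents were incubated with a DNA-repair-mutant yeast strain. Growth was then read and compared against vehicle-treated controls.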
# [8] = NCI Yeast Anticancer Drug Screen. Data for the CLN2oe strain (AID 163);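 further: 0% = growth of vehicle-only control cultures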; details: S. cerevisiae CLN2oe strain, stronger effect = higher value
# Method in brief: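 Read-out: yeast growth inhibition, expressed relative to vehicle-only controls. The strain bears an engineered cell-cycle alteration.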
# [9] = NCI Yeast Anticancer Drug Screen. Data for the cln2 rad14 strain (AID 165);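 further: 0% = growth equal to vehicle treated cultures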; details: S. cerevisiae cln2 rad14 strain, stronger effect = higher value
# Method in brief: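 cln2 rad14 yeast strain; compound exposure; growth inhibition read vs vehicle controls.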
# [10] = NCI Yeast Anticancer Drug Screen. Data for the bub3 strain (AID 167); details: S. cerevisiae bub3 mutant strain, stronger effect = higher value
# Method in brief: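 Compounds were applied to a genetically altered yeast strain carrying a cell-cycle control defect. Growth inhibition was scored against vehicle-treated controls.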
# [11] = NCI Yeast Anticancer Drug Screen. Data for the wt2 strain (AID 169);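 further: 0% = growth of vehicle-treated yeast cultures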; details: S. cerevisiae wt2 strain growth inhibition, stronger effect = higher value
# Method in brief: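 Read-out: growth inhibition versus vehicle-treated control cultures after compound exposure of the yeast strain.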
# [12] = NCI Yeast Anticancer Drug Screen. Data for the mlh1 strain (AID 171);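 further: 0% = growth of vehicle-treated control cultures of the same strain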; details: S. cerevisiae mlh1 strain growth inhibition, stronger effect = higher value
# Method in brief: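 Read-out: growth inhibition versus vehicle controls. Strain: engineered yeast with a defined DNA repair or cell cycle defect, compound-treated.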
# [13] = NCI Yeast Anticancer Drug Screen. Data for the sgs1 strain (AID 173);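 further: 0% = growth of vehicle-only control cultures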; details: S. cerevisiae sgs1 mutant, stronger effect = higher value
# Method in brief: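 Read-out: yeast growth inhibition relative to vehicle controls, following compound exposure of a strain with a defined DNA repair/cell cycle alteration.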
# [14] = NCI Yeast Anticancer Drug Screen. Data for the mlh1 rad18 strain (AID 175); details: S. cerevisiae mlh1 rad18 strain growth inhibition, stronger effect = higher value
# Method in brief: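 Yeast w/ defined DNA-repair lesions; compound exposure; growth vs vehicle controls → % inhibition.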
# [15] = NCI Yeast Anticancer Drug Screen. Data for the rad18 strain (AID 177); details: S. cerevisiae rad18 mutant growth inhibition, stronger effect = higher value
# Method in brief: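 Readout: growth inhibition vs vehicle controls. Cells: genetically altered yeast strain, DNA repair defect.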
# [16] = at 5.0 µM (retest, dose inferred, filed as 0.5)
# [17] = at 50.0 µM (retest, dose inferred, filed as 5.0)
smiles,measurement,setting,value
CC1=C(O)C(=O)C=C2C1=CC=C1[C@@]2(C)CCC2(C)[C@@H]3C[C@@H](C)C(=O)C[C@]3(C)CC[C@]12C (stereo partly drawn),growth inhibition,[1]; at 1.2 µM,41%
same,growth inhibition,[1]; at 3.7 µM,58%
same,growth inhibition,[1]; at 11.0 µM,98% (active)
same,growth inhibition,[1]; at 33.0 µM,98% (active)
same,growth inhibition,[1]; at 100.0 µM,96% (active)
same,growth inhibition,[2]; at 1.2 µM,9%
same,growth inhibition,[2]; at 3.7 µM,8%
same,growth inhibition,[2]; at 11.0 µM,96% (active)
same,growth inhibition,[2]; at 33.0 µM,97% (active)
same,growth inhibition,[2]; at 100.0 µM,96% (active)
same,growth inhibition,[3]; at 1.2 µM,9%
same,growth inhibition,[3]; at 3.7 µM,12%
same,growth inhibition,[3]; at 11.0 µM,29%
same,growth inhibition,[3]; at 33.0 µM,32%
same,growth inhibition,[3]; at 100.0 µM,59%
same,growth inhibition,[4]; at 1.2 µM,11%
same,growth inhibition,[4]; at 3.7 µM,28%
same,growth inhibition,[4]; [16],4%
same,growth inhibition,[4]; at 11.0 µM,96% (active)
same,growth inhibition,[4]; at 33.0 µM,97% (active)
same,growth inhibition,[4]; [17],97% (active)
same,growth inhibition,[4]; at 50.0 µM,88.3% (active)
same,growth inhibition,[4]; at 100.0 µM,97% (active)
same,growth inhibition,[5]; at 1.2 µM,5%
same,growth inhibition,[5]; at 3.7 µM,24%
same,growth inhibition,[5]; [16],4%
same,growth inhibition,[5]; at 11.0 µM,97% (active)
same,growth inhibition,[5]; at 33.0 µM,98% (active)
same,growth inhibition,[5]; [17],99% (active)
same,growth inhibition,[5]; at 50.0 µM,90.5% (active)
same,growth inhibition,[5]; at 100.0 µM,96% (active)
same,growth inhibition,[6]; at 1.2 µM,-26%
same,growth inhibition,[6]; at 3.7 µM,-13%
same,growth inhibition,[6]; at 11.0 µM,94% (active)
same,growth inhibition,[6]; at 33.0 µM,97% (active)
same,growth inhibition,[6]; at 100.0 µM,95% (active)
same,growth inhibition,[7]; [16],16%
same,growth inhibition,[7]; [17],96% (active)
same,growth inhibition,[7]; at 50.0 µM,87.3% (active)
same,growth inhibition,[8]; at 1.2 µM,-13%
same,growth inhibition,[8]; at 3.7 µM,10%
same,growth inhibition,[8]; at 11.0 µM,98% (active)
same,growth inhibition,[8]; at 33.0 µM,98% (active)
same,growth inhibition,[8]; at 100.0 µM,95% (active)
same,growth inhibition,[9]; [16],35%
same,growth inhibition,[9]; [17],97% (active)
same,growth inhibition,[9]; at 50.0 µM,86.5% (active)
same,growth inhibition,[10]; at 1.2 µM,-19%
same,growth inhibition,[10]; at 3.7 µM,-6%
same,growth inhibition,[10]; [16],38%
same,growth inhibition,[10]; at 11.0 µM,96% (active)
same,growth inhibition,[10]; at 33.0 µM,97% (active)
same,growth inhibition,[10]; [17],97% (active)
same,growth inhibition,[10]; at 50.0 µM,87.9% (active)
same,growth inhibition,[10]; at 100.0 µM,96% (active)
same,growth inhibition,[11]; at 1.2 µM,0%
same,growth inhibition,[11]; at 3.7 µM,0%
same,growth inhibition,[11]; at 11.0 µM,93% (active)
same,growth inhibition,[11]; at 33.0 µM,97% (active)
same,growth inhibition,[11]; at 100.0 µM,96% (active)
same,growth inhibition,[12]; at 1.2 µM,14%
same,growth inhibition,[12]; at 3.7 µM,31%
same,growth inhibition,[12]; at 11.0 µM,95% (active)
same,growth inhibition,[12]; at 33.0 µM,98% (active)
same,growth inhibition,[12]; at 100.0 µM,96% (active)
same,growth inhibition,[13]; at 1.2 µM,17%
same,growth inhibition,[13]; at 3.7 µM,42%
same,growth inhibition,[13]; at 11.0 µM,96% (active)
same,growth inhibition,[13]; at 33.0 µM,97% (active)
same,growth inhibition,[13]; at 100.0 µM,96% (active)
same,growth inhibition,[14]; [16],41%
same,growth inhibition,[14]; [17],97% (active)
same,growth inhibition,[14]; at 50.0 µM,88.2% (active)
same,growth inhibition,[15]; at 1.2 µM,9%
same,growth inhibition,[15]; at 3.7 µM,28%
same,growth inhibition,[15]; at 11.0 µM,96% (active)
same,growth inhibition,[15]; at 33.0 µM,98% (active)
same,growth inhibition,[15]; at 100.0 µM,97% (active)

# Source: PubChem BioAssay (NCI)
